Read-out in experiment [1]: Urokinase-type plasminogen activator receptor (uPAR), PLAUR (gene 5329)
Description: BSK_4H_uPAR: BioMAP Diversity Plus: 4H Assay for Urokinase-type plasminogen activator receptor (uPAR) Biomarker Activity (AID 2283030). Particulars: primary human endothelial cells (HUVEC); actives raise or lower the signal. A digest of the protocol:
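Cell-surface uPAR ELISA signal, measured 24 h after dosing human umbilical vein endothelial cells, was analyzed with bidirectional fitting relative to DMSO. Parallel SRB staining of total protein tracked overt cytotoxicity.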

Read-out in experiment [2]: Vascular endothelial growth factor receptor 2 (Homo sapiens) (UniProt P35968)
The experiment can be described thus: BSK_4H_VEGFRII: BioMAP Diversity Plus: 4H Assay for Vascular endothelial growth factor receptor 2 (VEGFR2) Biomarker Activity (AID 2283031). Particulars: primary human endothelial cells (HUVEC); actives raise or lower the signal. Summed up:
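ELISA read-out of VEGFRII in primary human umbilical vein endothelium, taken 24 h after chemical treatment. Responses are expressed relative to DMSO, with bidirectional fitting.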

Read-out in experiment [3]: Vascular cell adhesion molecule 1 (VCAM1), VCAM1 (gene 7412)
The experiment can be described thus: BSK_4H_VCAM1: BioMAP Diversity Plus: 4H Assay for Vascular cell adhesion molecule 1 (VCAM1) Biomarker Activity (AID 2283033). Conditions: primary human endothelial cells (HUVEC); actives raise or lower the signal. A digest of the protocol: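 Primary human umbilical vein endothelial cells, 4H stimulation system, treated for 24 h; cell-surface VCAM-1 quantified by ELISA. Bidirectional fitting against DMSO; cytotoxicity tracked by SRB total-protein staining in parallel cultures.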

Read-out in experiment [4]: Interferon-gamma inducible Protein 10 (IP10), CXCL10 (gene 3627)
Description: BSK_BE3C_IP10: BioMAP Diversity Plus: BE3C Assay for Interferon-gamma inducible Protein 10 (IP10) Biomarker Activity (AID 2283034). Particulars: primary human bronchial epithelial cells; actives raise or lower the signal. A digest of the protocol:
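Primary human bronchial epithelial cells, with IP-10 measured by ELISA 24 hours after chemical dosing. Bidirectional fit against DMSO; cytotoxicity checked by SRB total protein staining in parallel cultures.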

Read-out in experiment [5]: Monokine induced gamma interferon (MIG), CXCL9 (gene 4283)
Description: BSK_BE3C_MIG: BioMAP Diversity Plus: BE3C Assay for Monokine induced gamma interferon (MIG) Biomarker Activity (AID 2283035). Conditions: primary human bronchial epithelial cells; actives raise or lower the signal. A digest of the protocol:
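Primary human bronchial epithelial cells treated for 24 h; MIG levels measured by ELISA, fitted bidirectionally versus DMSO. Parallel SRB total-protein staining assessed cytotoxicity.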

Read-out in experiment [6]: Transforming growth factor beta 1 (TGFb1), TGFB1 (gene 7040)
Description: BSK_BE3C_TGFb1: BioMAP Diversity Plus: BE3C Assay for Transforming growth factor beta 1 (TGFb1) Biomarker Activity (AID 2283036). Conditions: primary human bronchial epithelial cells; actives raise or lower the signal. Summed up: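 Primary human bronchial epithelial cells dosed with chemical; TGF-b1 measured by ELISA 24 h after dosing. Bidirectional curve fitting against DMSO negative control; SRB total-protein staining in parallel cultures gauged cytotoxicity.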

Read-out in experiment [7]: Plasminogen activator inhibitor-1 (PAI1), SERPINE1 (gene 5054)
The experiment can be described thus: BSK_BE3C_PAI1: BioMAP Diversity Plus: BE3C Assay for Plasminogen activator inhibitor-1 (PAI1) Biomarker Activity (AID 2283037). Conditions: primary human bronchial epithelial cells; actives raise or lower the signal. Summed up: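 Primary human bronchial epithelial cells (BE3C system) exposed 24 h; PAI-1 quantified by ELISA. Parallel sulforhodamine B staining of total protein flags cytotoxicity. Bidirectional fit versus DMSO.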

Read-out in experiment [8]: urokinase plasminogen activator (uPA), PLAU (gene 5328)
Description: BSK_BE3C_uPA: BioMAP Diversity Plus: BE3C Assay for urokinase plasminogen activator (uPA) Biomarker Activity (AID 2283038).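 Note: uPA protein level quantified by ELISA in cell cultures; uPA read one day after compound addition.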 Particulars: primary human bronchial epithelial cells; actives raise or lower the signal. A digest of the protocol: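 Bronchial epithelial cells (human, primary); chemical 24 h; uPA by ELISA; bidirectional fit vs DMSO. SRB (0.1%, after 10% TCA fixation, 560 nm) in parallel cultures for cytotoxicity.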

Read-out in experiment [9]: Urokinase-type plasminogen activator receptor (uPAR), PLAUR (gene 5329)
Description: BSK_BE3C_uPAR: BioMAP Diversity Plus: BE3C Assay for Urokinase-type plasminogen activator receptor (uPAR) Biomarker Activity (AID 2283039).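 Note: cells exposed to compound for one day before measurement.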 Conditions: primary human bronchial epithelial cells; actives raise or lower the signal. A digest of the protocol:
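Primary human bronchial epithelial cells dosed for 24 h; uPAR quantified by ELISA with bidirectional fitting against DMSO. Overt cytotoxicity assessed in parallel cultures by SRB total-protein staining (0.1% SRB, 560 nm).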

Read-out in experiment [10]: Interleukin-6 (IL6), IL6 (gene 3569)
Description: BSK_CASM3C_IL6: BioMAP Diversity Plus: CASM3C Assay for Interleukin-6 (IL6) Biomarker Activity for (AID 2283040). Conditions: primary human coronary artery smooth muscle cells; actives raise or lower the signal.

Read-out in experiment [11]: Tissue plasminogen activator (tPA), PLAT (gene 5327)
The experiment can be described thus: BSK_BE3C_tPA: BioMAP Diversity Plus: BE3C Assay for Tissue plasminogen activator (tPA) Biomarker Activity (AID 2283041).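 Note: tPA level quantified by ELISA one day after compound addition.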 Particulars: primary human bronchial epithelial cells; actives raise or lower the signal. Summed up: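 Primary human bronchial epithelial cells in the BE3C system, exposed to compound for 24 h. tPA was quantified by ELISA; DMSO served as baseline, with gain or loss of signal fitted. Cytotoxicity checked in parallel cultures by SRB total-protein staining.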

Read-out in experiment [12]: Interleukin-8 (IL8), CXCL8 (gene 3576)
The experiment can be described thus: BSK_CASM3C_IL8: BioMAP Diversity Plus: CASM3C Assay for Interleukin-8 (IL8) Biomarker Activity (AID 2283042).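 Note: IL-8 protein level quantified by ELISA.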 Particulars: primary human coronary artery smooth muscle cells; actives raise or lower the signal.

Read-out in experiment [13]: Human Leukocyte Antigen - DR isotype (HLADR), HLA-DRA (gene 3122)
The experiment can be described thus: BSK_CASM3C_HLADR: BioMAP Diversity Plus: CASM3C Assay for Human Leukocyte Antigen - DR isotype (HLADR) Biomarker Activity (AID 2283043).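 Note: cell-surface HLA-DR protein level quantified by ELISA.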 Particulars: primary human coronary artery smooth muscle cells; actives raise or lower the signal.

Read-out in experiment [14]: Macrophage colony-stimulating factor (MCSF), CSF1 (gene 1435)
Description: BSK_CASM3C_MCSF: BioMAP Diversity Plus: CASM3C Assay for Macrophage colony-stimulating factor (MCSF) Biomarker Activity (AID 2283044).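 Note: M-CSF protein amount quantified by ELISA after 24 h exposure.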 Particulars: primary human coronary artery smooth muscle cells; actives raise or lower the signal.

Read-out in experiment [15]: Low-density lipoprotein receptor (LDLR), LDLR (gene 3949)
Description: BSK_CASM3C_LDLR: BioMAP Diversity Plus: CASM3C Assay for Low-density lipoprotein receptor (LDLR) Biomarker Activity (AID 2283045).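 Note: LDLR protein level on the cell surface quantified by ELISA.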 Conditions: primary human coronary artery smooth muscle cells; actives raise or lower the signal.

Read-out in experiment [16]: Monocyte Chemoattractant Protein-1 (MCP1), CCL2 (gene 6347)
The experiment can be described thus: BSK_CASM3C_MCP1: BioMAP Diversity Plus: CASM3C Assay for Monocyte Chemoattractant Protein-1 (MCP1) Biomarker Activity (AID 2283046).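 Note: MCP-1 level quantified by ELISA 24 h after dosing.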 Conditions: primary human coronary artery smooth muscle cells; actives raise or lower the signal.

Experiment [17] in a line: BSK_CASM3C_Proliferation: Cell Proliferation Assessment in the BioMAP Diversity Plus: CASM3C Assay (AID 2283047).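 Note: sulforhodamine B total protein stain as relative cell number at 560 nm; sub-confluent cells exposed 48 h before staining; fitted both ways against DMSO so gain or loss of cell number.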 Conditions: primary human coronary artery smooth muscle cells.
Read-out in experiment [18]: Monokine induced gamma interferon (MIG), CXCL9 (gene 4283)
The experiment can be described thus: BSK_CASM3C_MIG: BioMAP Diversity Plus: CASM3C Assay for Monokine induced gamma interferon (MIG) Biomarker Activity (AID 2283048). Particulars: primary human coronary artery smooth muscle cells; actives raise or lower the signal.

Read-out in experiment [19]: serum amyloid A (SAA), SAA1 (gene 6288)
The experiment can be described thus: BSK_CASM3C_SAA: BioMAP Diversity Plus: CASM3C Assay for serum amyloid A (SAA) Biomarker Activity (AID 2283049).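 Note: SAA protein level quantified by ELISA.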 Particulars: primary human coronary artery smooth muscle cells; actives raise or lower the signal.

Read-out in experiment [20]: Human Leukocyte Antigen - DR isotype (HLADR), HLA-DRA (gene 3122)
The experiment can be described thus: BSK_BE3C_HLADR: BioMAP Diversity Plus: BE3C Assay for Human Leukocyte Antigen - DR isotype (HLADR) Biomarker Activity (AID 2283032). Conditions: primary human bronchial epithelial cells; actives raise or lower the signal. Summed up: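 Human primary bronchial epithelial cells (BE3C system) exposed to compound for 24 hours; cell-surface HLA-DR measured by ELISA, fitted bidirectionally relative to DMSO. Total protein by SRB in parallel cultures tracked cytotoxicity.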

Each structure is given as a SMILES string. Active and inactive are the calls of the source. Rule for the calls: active = hit-call score of the fitted dose curve at least 0.9, where 1 is the maximum; inactive = score below 0.9.

The values below come from PubChem BioAssay (EPA / NIEHS).

As usually defined, the AC50 is the concentration giving half of the maximal activity seen. Regarding `CC(Cl)COP(=O)(OCC(C)Cl)OCC(C)Cl` (stereo not given), the result in experiment [1], in [2], in experiment [3], in experiment [4], in [5] and in experiment [6] was inactive. Moreover, the result in experiment [7], in experiment [8], in [9], in experiment [10], in experiment [11] and in experiment [12] was inactive. Also, the result in experiment [13], in experiment [14], in experiment [15], in [16], in experiment [18] and in experiment [19] was inactive. For the same compound, the AC50 in experiment [17] was 0.159 µM (active).

Turning to `CC(C)[N+](C)(CCOC(=O)C1c2ccccc2Oc2ccccc21)C(C)C`, the result in experiment [1], in experiment [2], in [20], in [3], in [4] and in experiment [5] was inactive. For the same compound, the outcome in [6], in experiment [7], in experiment [8], in experiment [9], in experiment [10] and in [11] was inactive. Further, the result in experiment [12], in experiment [13], in experiment [14], in [15], in [16] and in [17] was inactive. Moreover, the outcome in experiment [18] and in [19] was inactive.

Turning to `CCCCCC1=CCCC1=O`, the result in [1], in experiment [2], in experiment [3], in experiment [4], in experiment [5] and in experiment [6] was inactive. Further, the outcome in [7], in [8], in [9], in experiment [10], in [11] and in experiment [12] was inactive. The result in experiment [13], in experiment [14], in experiment [15], in experiment [16], in [17] and in [18] was inactive. For the same compound, in [19], the result was inactive.

For the compound `CC1(C)CC(O)CC(C)(C)N1[O]`, the result in experiment [1], in experiment [2], in [3], in experiment [4], in experiment [5] and in experiment [6] was inactive. Also, the result in experiment [7], in [8], in [9], in experiment [10], in experiment [11] and in experiment [12] was inactive. The outcome in experiment [13], in experiment [14], in experiment [15], in experiment [16], in experiment [17] and in experiment [18] was inactive. Moreover, the result in [19] was inactive.

With `CC(c1cc(C(C)(C)C)cc(C(C)(C)C)c1O)c1cc(C(C)(C)C)cc(C(C)(C)C)c1O`, the result in experiment [1], in [2], in experiment [3], in experiment [4], in experiment [5] and in [6] was inactive. In addition, the result in experiment [7], in [8], in experiment [9], in experiment [10], in [11] and in [12] was inactive. Moreover, the result in [13], in [14], in [15], in experiment [16], in experiment [17] and in experiment [18] was inactive. Also, the outcome in [19] was inactive.

As for `CC(C)c1cccc(C(C)C)c1N`, the result in [1], in experiment [2], in experiment [20], in [4], in [5] and in experiment [6] was inactive. Further, the outcome in experiment [7], in [8], in experiment [9], in [10], in experiment [11] and in [12] was inactive. The outcome in experiment [13], in [14], in experiment [15], in experiment [16], in experiment [17] and in experiment [18] was inactive. Also, the result in [19] was inactive. Moreover, the AC50 in experiment [3] is 32 µM (active).

`CCCC(C)C(=O)OCC` (stereo not given): the outcome in experiment [1], in [2], in [20], in experiment [3], in experiment [4] and in experiment [5] was inactive. Moreover, the result in experiment [7], in experiment [8], in experiment [9], in experiment [10], in [11] and in experiment [12] was inactive. Further, the outcome in experiment [13], in experiment [14], in experiment [15], in experiment [16], in [17] and in [18] was inactive. Further, the outcome in experiment [19] was inactive.
